From PubChem BioAssay AID1159580 (chemical genetic matrix, 2015)
The campaign covered roughly 5,500 compounds. About 2,000 (36%) were called active. Inconclusive results (about 18%) are left out. The list shows a part of the results. A number with no mark means an inactive call. Rule as the data show it: active = normalized growth mostly below about 0.91 (no sharp cut-off); inconclusive = no clear call, values can overlap the other calls; inactive = mostly above about 0.92.

Experiment: chemical genetic growth profiling, strain panel (AID 1159580);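 also: tested at 20 µM; growth read once vehicle control cultures reached saturation at 30 °C; 1 = growth at the plate median or of vehicle wells; lower values mean less growth of the strain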
Conditions: growth OD
[1] = S. cerevisiae deletion strains, locus YBR229C, strain ROT2, hits give low values
[2] = S. cerevisiae deletion strains, locus YCL061C, strain MRC1, hits give low values
[3] = S. cerevisiae deletion strains, locus YDL101C, strain DUN1, hits give low values
[4] = S. cerevisiae deletion strains, locus YDL134C, strain PPH21, hits give low values
[5] = S. cerevisiae deletion strains, locus YDR150W, strain NUM1, hits give low values
[6] = S. cerevisiae deletion strains, locus YEL061C, strain CIN8, hits give low values
[7] = S. cerevisiae deletion strains, locus YGR078C, strain PAC10, hits give low values
[8] = S. cerevisiae deletion strains, locus YHR030C, strain SLT2, hits give low values
[9] = S. cerevisiae deletion strains, locus YHR087W, strain rtc3, hits give low values
[10] = S. cerevisiae deletion strains, locus YJR043C, strain POL32, hits give low values
[11] = S. cerevisiae deletion strains, locus YJR075W, strain HOC1, hits give low values
[12] = S. cerevisiae deletion strains, locus YLR039C, strain RIC1, hits give low values
[13] = S. cerevisiae deletion strains, locus YLR058C, strain SHM2 (second series), hits give low values
[14] = S. cerevisiae deletion strains, locus YLR085C, strain ARP6, hits give low values
[15] = S. cerevisiae deletion strains, locus YLR262C, strain YPT6, hits give low values
[16] = S. cerevisiae deletion strains, locus YML094W, strain GIM5, hits give low values
[17] = S. cerevisiae deletion strains, locus YMR219W, strain ESC1, hits give low values
[18] = S. cerevisiae deletion strains, locus YMR263W, strain SAP30, hits give low values
[19] = S. cerevisiae deletion strains, locus YNL153C, strain GIM3, hits give low values
[20] = S. cerevisiae deletion strains, locus YNL298W, strain CLA4 (second series), hits give low values
[21] = S. cerevisiae deletion strains, locus YNL322C, strain KRE1, hits give low values
[22] = S. cerevisiae deletion strains, locus YNR030W, strain Alg12, hits give low values
[23] = S. cerevisiae deletion strains, locus YPL055C, strain LGE1, hits give low values
[24] = S. cerevisiae deletion strains, locus YPL241C, strain CIN2, hits give low values
[25] = S. cerevisiae deletion strains, locus YPR135W, strain CTF4, hits give low values

Work on `Cc1ccc(OCC(=O)NN)c2c1CCC2` yielded a normalized growth [1] of 1, a normalized growth [2] of 0.994 and a normalized growth [3] of 1.03. The normalized growth [4] was 1.01, the normalized growth [5] was 1.01 and the normalized growth [6] was 1.01. The normalized growth [7] was 0.989, the normalized growth [8] was 0.985 and the normalized growth [9] was 1.04. The normalized growth [10] was 0.99, the normalized growth [11] was 0.989 and the normalized growth [12] was 0.867. For the same molecule, the normalized growth [13] was 1.01, the normalized growth [14] was 1.01 and the normalized growth [15] was 0.913. For the same molecule, the normalized growth [16] was 1.01, the normalized growth [17] was 0.991 and the normalized growth [18] was 1.01. For the same molecule, the normalized growth (S. cerevisiae deletion strains, locus YMR307W, strain GAS1, hits give low values) was 0.963, the normalized growth [19] was 1 and the normalized growth [20] was 0.989. It also gave a normalized growth [21] of 0.997, a normalized growth [22] of 1.01 and a normalized growth (S. cerevisiae deletion strains, locus YOL006C, strain TOP1, hits give low values) of 1.01. The normalized growth [23] was 1.01, the normalized growth [24] was 1.01 and the normalized growth [25] was 0.982. For the same molecule, the normalized growth (S. cerevisiae strains, strain wild type, hits give low values) was 1.01.

In the case of `Cc1cc(Br)c(OCC(=O)NN)c2c1CCC2`, the normalized growth (S. cerevisiae deletion strains, locus YAL013W, strain DEP1, hits give low values) is reported as 1, the normalized growth [1] is reported as 1 and the normalized growth [2] is reported as 1.01. For the same molecule, the normalized growth [3] was 0.995, the normalized growth [4] was 1 and the normalized growth [5] was 1.05. The normalized growth [6] was 0.985, the normalized growth [7] was 0.999 and the normalized growth [8] was 0.856. For the same molecule, the normalized growth [9] was 0.993, the normalized growth [10] was 0.998 and the normalized growth [11] was 0.989. For the same molecule, the normalized growth (S. cerevisiae deletion strains, locus YKL190W, strain CNB1, hits give low values) was 0.989, the normalized growth [12] was 0.608 (active) and the normalized growth [13] was 0.999. The normalized growth [14] was 0.947, the normalized growth [15] was 0.584 (active) and the normalized growth [16] was 0.975. It also gave a normalized growth [17] of 1, a normalized growth [18] of 0.961 and a normalized growth [19] of 1.02. For the same molecule, the normalized growth [20] was 0.979, the normalized growth [21] was 0.994 and the normalized growth [22] was 0.997. It also gave a normalized growth [23] of 0.915, a normalized growth [24] of 1.02 and a normalized growth [25] of 0.906.
